DAX1 inh-1 = blocks DAX1 repression of SF-1 activated StAR promoter. HEK293T StAR-luciferase reporter, SF-1/DAX-1 repression relief. inhibition, % at 6.8 µM. AID 652010. hit rate 1.1% among 370,000;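 active means inhibition above the mean over all tested compounds plus 3 SD, cut at about 3.6% in these data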;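 further: 0% = DAX-1 cells with DMSO and 100% = cells lacking DAX-1 with DMSO; higher inhibition means more luminescence from relief of DAX-1 repression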
ssDAF12 agonist = S. stercoralis DAF-12 activation, primary screen. HEK293 ssDAF-12/GRIP1 lit1-tk-luc reporter, luminescence; % of 3 µM dafachronic acid response. activation, % at 6.8 µM. hit rate 1% among 370,000. AID 652126;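 active means activation above the mean over all tested compounds plus 3 SD, cut at about 0.9% in these data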;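 further: 0% = DMSO-only wells and 100% = 3 µM delta7-dafachronic acid wells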
hcDAF-12 act = H. contortus DAF-12 activation, primary screen. HEK293 hcDAF-12 lit1-tk-luc reporter, luminescence; 0% DMSO, 100% Δ7-dafachronic acid. activation, % at 6.8 µM. hit rate 1.4% among 370,000;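 active means activation above the mean of all tested compounds plus 3 SD, cut at about 5.5% in these data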;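 further: 100% = response to 3 µM Δ7-dafachronic acid high control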
hgDAF12 agonist = activates the H. glycines DAF-12 receptor ligand-binding domain. AID 687014. HEK293 GAL4-hgDAF12 UAS-luciferase reporter, agonist luminescence; normalized to butyrate control. hit rate 1.8% among 370,000. activation, % at 6.8 µM;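 active means activation above a cutoff set at the mean of all screened compounds plus 3 SD, cut at about 10% in these data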;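 further: 0% = DMSO wells and 100% = sodium butyrate wells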
DAX1 inh-2 = inhibitors of human orphan nuclear receptor DAX1 (NR0B1) | HEK293 Gal4-DAX1 luciferase reporter, luminescence | P51843 | hit rate 0.99% among 340,000 | inhibition, % at 6.75 µM | AID 504766;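 active means inhibition above the mean over all tested compounds plus 3 SD, cut at about 4.2% in these data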;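 further: 0% = DAX1-transfected cells with DMSO and 100% = empty-vector control cells with DMSO; inhibition shows as a rise in luminescence from relieved DAX1 repression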
Target sequence (P51843 207-470 limits assumed): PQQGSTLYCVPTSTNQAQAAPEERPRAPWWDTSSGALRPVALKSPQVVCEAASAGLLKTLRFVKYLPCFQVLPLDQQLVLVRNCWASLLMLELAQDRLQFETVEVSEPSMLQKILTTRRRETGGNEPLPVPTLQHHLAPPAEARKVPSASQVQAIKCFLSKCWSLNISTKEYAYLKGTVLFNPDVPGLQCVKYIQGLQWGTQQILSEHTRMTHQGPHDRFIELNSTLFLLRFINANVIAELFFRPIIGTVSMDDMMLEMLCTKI
hgDAF12 ag = confirmation of H. glycines DAF-12 agonists; hit rate 80% among 3,300; shares compounds with hgDAF12 agonist; HEK293 GAL4-hgDAF12 luciferase reporter, agonist mode; percent of butyrate response; activation, % at 6.8 µM;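 active means mean activation over triplicate wells above the hit cutoff derived from the earlier primary screen, cut at about 11% in these data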;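 further: 0% = DMSO low control and 100% = 2 mM sodium butyrate high control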
LXR ag 2 = activates human LXR-beta, counter-screen for DAF-12 agonists. shares compounds with hgDAF12 agonist. AID 743051. 3,300 tested, under 10 active. activation, % at 6.8 µM. HEK293 Gal4-LXR luciferase reporter, 24 h;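 active means mean activation of the triplicate above a set limit carried over from the primary screen, none filed active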
* marks the source's active call; other numbers are inactive results; x = not tested or not shown. This is a sample that favours compounds with a hit; in the whole collection about 4.1% have one here.

SMILES	DAX1 inh-1	ssDAF12 agonist	hcDAF-12 act	hgDAF12 agonist	DAX1 inh-2	hgDAF12 ag	LXR ag 2
COC(=O)C1=CN(c2ccc(F)cc2)C=C(C(=O)OC)C1c1ccc(O)cc1	-0.1	-0.6	-1.9	-1.6	-0.8	x	x
COc1cc(Cl)ccc1OCc1cc(C(=O)N2CCN(C)C(=O)[C@@H]2C)no1	2.6	-0.4	5.8*	14.5*	3.2	13.0*	0.5
CCOc1ccc(C(C(=O)NC2CCCCC2)N(CCOC)C(=O)c2snc(C(N)=O)c2N)cc1 (configuration not stated)	0.1	-1.4	-0.9	-1.5	-0.7	x	x
Clc1ccc(Nc2ncnc3c2cnn3-c2ccccc2)cc1	1.8	-1.5	0.2	1.9	1.0	x	x
Cc1nn(-c2ccc(F)cc2)c(Cl)c1/C=N/NC(=O)c1cccs1	1.8	0.2	-0.3	14.8*	1.8	5.7	0.3
C/C(=N/NC(=O)c1ccccn1)c1ccncc1	2.0	0.6	5.3	13.9*	2.3	9.5	0.3
COC(=O)[C@H](C(C)C)N1CCc2nnn(CC3CCCCC3)c2-c2cc(F)ccc2S1(=O)=O	-1.2	-1.2	-1.8	0.8	x	x	x
COc1ccc(C(=O)C2CCCN(Cc3cc(C)c(O)c(C)c3)C2)c(OC)c1 (configuration not stated)	-0.7	-1.1	0.1	-0.5	0.6	x	x
Cc1ccnc(NC(=O)c2ccc(OCc3c(C)noc3C)cc2)c1	4.2*	-0.5	0.1	13.6*	0.6	5.5	0.4
CC(=O)Cn1cnc2c(cnn2-c2ccc(C)c(C)c2)c1=O	0.7	0.8	-2.9	15.3*	3.3	12.3*	0.4
CCc1nnc(NC(=O)c2ccc3ncsc3c2)s1	0.7	-0.8	-0.1	5.3	3.2	x	x
O=C(COC(=O)c1ccccc1O)NNC(=O)c1ccc(Br)cc1	-0.8	-0.9	0.9	-0.8	0.0	x	x
COc1cc2[nH]c(=O)n(CCC(=O)NCCCN3CCN(c4ccccc4F)CC3)c(=O)c2cc1OC	0.5	-1.6	-0.5	-1.3	0.9	x	x
Cn1c(SCc2cccc(Br)c2)nnc1-c1ccccn1	-0.1	-1.2	-3.0	-2.1	-0.5	x	x
COC(=O)c1cnc(SCC(=O)c2ccccc2)n1C	1.6	-0.1	6.1*	15.3*	3.7	14.0*	0.6
CC(C)C(=O)Nc1nc2cc3c(cc2s1)OCCO3	0.9	-0.9	3.7	13.3*	-3.0	7.4	0.6
COc1ccc2c(CC(=O)Nc3ncc(C)s3)coc2c1	2.3	-0.3	3.6	18.4*	1.6	18.0*	1.0
OC[C@H]1O[C@@H](c2nc3ccc(-c4nc(-c5ccc(Br)cc5)no4)cc3[nH]2)C[C@@H]1O	4.4*	0.1	4.3	13.6*	x	9.4	0.8
O=S1(=O)c2c(cccc2N2CC[C@@H](O)C2)O[C@H]2CCN1C2	0.1	-1.5	-0.4	-0.3	x	x	x
CCOc1ccc(OCc2cccc(C(=O)Nc3ccc(CN4CCCCC4)cc3)c2)cc1	1.5	-0.1	4.0	18.4*	-3.1	19.2*	0.7
NC(=O)c1ccccc1N/C=C/C(=O)c1ccco1	2.2	0.0	3.4	9.3	1.6	x	x
O=C(N/N=C/c1ccc(Br)cc1)c1ccc(Br)o1	3.2	0.2	3.8	14.3*	3.1	15.0*	0.7
C=CCN(C)CC#Cc1ccc(C)cc1	0.5	-1.1	-1.0	-1.6	x	x	x
Cc1ccc(NC(=O)c2cc(C)on2)cc1	1.9	-1.1	0.3	15.3*	0.3	9.5	0.5
COC(=O)c1ccnc(SCC(=O)c2ccccc2)c1	2.5	0.9	2.8	17.6*	1.6	14.4*	0.3
Cc1occc1C(=O)Nc1ccc(OCc2ccccc2)cc1	4.4*	-0.2	3.7	14.1*	0.1	18.6*	0.4
CC(=O)CC[C@H]1CC[C@]2(CCCN(C(=O)C3CCCC3)C2)O1	-0.4	-1.1	3.5	2.3	x	x	x
COC(=O)[C@H](C(C)C)N(Cc1cn(Cc2ccccc2)nn1)S(=O)(=O)c1ccccc1Br	-0.5	-0.8	-0.8	-0.7	x	x	x
Cc1cc(C)c2c(CN(C)Cc3ccccc3)cc(=O)oc2c1	0.8	-0.4	-1.9	13.5*	x	-1.5	0.1
CCC(=O)c1ccc(OCC(=O)O)cc1	0.5	-1.8	0.9	-1.0	1.9	x	x
